Measured values taken from ChEMBL document CHEMBL1961873, “Compounds: GSK PKIS; Assays: Nanosyn kinase panel” (2012).

Experiments:
[1] = target: RAF proto-oncogene serine/threonine-protein kinase (Homo sapiens) (UniProt P04049); conditions: at 1 µM;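 note: values are the mean percent inhibition of CRAF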
[2] = target: T1, Interleukin-1 receptor-associated kinase 4 (Homo sapiens) (UniProt Q9NWZ3); conditions: at 0.1 µM
T1 sequence (whole entry): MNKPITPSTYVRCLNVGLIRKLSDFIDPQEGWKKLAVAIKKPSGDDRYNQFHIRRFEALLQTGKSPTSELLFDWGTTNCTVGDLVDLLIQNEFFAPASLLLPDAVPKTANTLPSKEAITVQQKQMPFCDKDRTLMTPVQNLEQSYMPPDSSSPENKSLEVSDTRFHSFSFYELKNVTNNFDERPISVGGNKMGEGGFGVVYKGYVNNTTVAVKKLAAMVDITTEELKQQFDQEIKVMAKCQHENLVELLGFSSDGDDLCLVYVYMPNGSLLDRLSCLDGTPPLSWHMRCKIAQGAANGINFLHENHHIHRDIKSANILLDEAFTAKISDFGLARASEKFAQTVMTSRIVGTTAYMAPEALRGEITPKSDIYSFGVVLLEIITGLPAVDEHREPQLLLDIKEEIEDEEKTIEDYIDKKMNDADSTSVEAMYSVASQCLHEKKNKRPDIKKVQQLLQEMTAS

[3] = target: T1, Interleukin-1 receptor-associated kinase 4 (Homo sapiens); conditions: at 1 µM
[4] = target: Leucine-rich repeat serine/threonine-protein kinase 2 (Homo sapiens) (UniProt Q5S007); conditions: at 0.1 µM
Chain of Leucine-rich repeat serine/threonine-protein kinase 2 (Homo sapiens) (Q5S007 whole entry): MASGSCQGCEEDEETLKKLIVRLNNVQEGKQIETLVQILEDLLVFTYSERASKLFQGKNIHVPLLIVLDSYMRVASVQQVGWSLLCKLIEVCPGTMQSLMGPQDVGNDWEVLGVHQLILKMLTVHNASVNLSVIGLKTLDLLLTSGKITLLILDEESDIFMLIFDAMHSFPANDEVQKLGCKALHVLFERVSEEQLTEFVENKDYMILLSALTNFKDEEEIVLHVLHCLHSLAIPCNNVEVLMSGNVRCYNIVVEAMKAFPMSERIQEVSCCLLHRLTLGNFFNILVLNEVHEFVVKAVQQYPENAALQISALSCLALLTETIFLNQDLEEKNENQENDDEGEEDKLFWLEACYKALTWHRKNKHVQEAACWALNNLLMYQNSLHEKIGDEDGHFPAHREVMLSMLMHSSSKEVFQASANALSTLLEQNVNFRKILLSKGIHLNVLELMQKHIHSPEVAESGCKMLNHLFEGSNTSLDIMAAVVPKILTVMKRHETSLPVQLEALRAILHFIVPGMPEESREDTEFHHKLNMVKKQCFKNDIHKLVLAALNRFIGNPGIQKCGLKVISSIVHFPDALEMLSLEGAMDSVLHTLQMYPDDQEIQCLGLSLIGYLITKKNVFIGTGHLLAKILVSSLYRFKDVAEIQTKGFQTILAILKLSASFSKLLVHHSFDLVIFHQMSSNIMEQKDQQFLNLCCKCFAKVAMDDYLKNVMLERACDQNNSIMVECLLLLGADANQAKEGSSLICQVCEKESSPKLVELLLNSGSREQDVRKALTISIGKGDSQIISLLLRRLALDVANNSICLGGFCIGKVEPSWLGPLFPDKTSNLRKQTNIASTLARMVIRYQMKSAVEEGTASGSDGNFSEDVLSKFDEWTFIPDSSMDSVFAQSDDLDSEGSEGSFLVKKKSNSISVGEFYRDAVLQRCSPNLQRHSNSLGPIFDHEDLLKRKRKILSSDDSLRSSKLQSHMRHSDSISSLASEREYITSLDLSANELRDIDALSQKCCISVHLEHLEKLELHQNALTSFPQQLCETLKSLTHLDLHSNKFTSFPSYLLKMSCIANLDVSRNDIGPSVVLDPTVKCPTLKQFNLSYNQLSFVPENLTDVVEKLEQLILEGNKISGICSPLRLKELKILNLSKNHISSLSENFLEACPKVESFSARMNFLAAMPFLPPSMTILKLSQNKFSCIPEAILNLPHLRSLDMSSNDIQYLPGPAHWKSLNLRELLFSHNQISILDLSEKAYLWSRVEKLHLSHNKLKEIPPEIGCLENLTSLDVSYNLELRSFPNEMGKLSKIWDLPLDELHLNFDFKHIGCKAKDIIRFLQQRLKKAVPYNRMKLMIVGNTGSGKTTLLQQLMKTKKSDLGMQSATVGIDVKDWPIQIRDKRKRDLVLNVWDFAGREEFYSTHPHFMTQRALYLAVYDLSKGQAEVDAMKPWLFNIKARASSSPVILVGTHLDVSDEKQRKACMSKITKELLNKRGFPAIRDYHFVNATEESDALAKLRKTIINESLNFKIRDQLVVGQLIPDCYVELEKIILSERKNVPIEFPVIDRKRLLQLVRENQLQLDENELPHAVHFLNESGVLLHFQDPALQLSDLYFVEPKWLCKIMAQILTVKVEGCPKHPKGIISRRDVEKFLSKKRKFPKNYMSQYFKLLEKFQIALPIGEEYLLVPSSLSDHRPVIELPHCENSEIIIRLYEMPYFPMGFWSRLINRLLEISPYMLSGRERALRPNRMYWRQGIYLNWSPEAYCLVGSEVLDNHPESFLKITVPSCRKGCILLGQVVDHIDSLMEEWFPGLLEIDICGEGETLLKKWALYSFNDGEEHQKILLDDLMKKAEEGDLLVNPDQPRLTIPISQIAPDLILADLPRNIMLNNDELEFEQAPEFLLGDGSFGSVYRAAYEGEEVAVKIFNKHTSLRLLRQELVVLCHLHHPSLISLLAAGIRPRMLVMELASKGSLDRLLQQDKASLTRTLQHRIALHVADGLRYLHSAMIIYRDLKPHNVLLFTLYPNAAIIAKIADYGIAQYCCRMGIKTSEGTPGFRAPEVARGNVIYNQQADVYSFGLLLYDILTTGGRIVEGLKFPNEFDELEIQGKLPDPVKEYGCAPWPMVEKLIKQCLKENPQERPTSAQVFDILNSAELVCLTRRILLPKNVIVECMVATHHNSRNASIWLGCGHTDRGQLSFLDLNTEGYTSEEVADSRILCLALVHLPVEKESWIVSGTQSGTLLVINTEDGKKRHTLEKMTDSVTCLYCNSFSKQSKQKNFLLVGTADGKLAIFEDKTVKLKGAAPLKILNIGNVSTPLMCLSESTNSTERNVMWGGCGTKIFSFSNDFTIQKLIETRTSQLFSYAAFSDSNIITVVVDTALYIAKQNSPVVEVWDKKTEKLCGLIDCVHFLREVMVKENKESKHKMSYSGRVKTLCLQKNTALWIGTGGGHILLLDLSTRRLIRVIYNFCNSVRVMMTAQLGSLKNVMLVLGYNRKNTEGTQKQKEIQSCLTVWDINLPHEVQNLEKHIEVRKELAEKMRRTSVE

[5] = target: Leucine-rich repeat serine/threonine-protein kinase 2 (Homo sapiens) (UniProt Q5S007); conditions: at 1 µM
[6] = tested on: Leucine-rich repeat serine/threonine-protein kinase 2 (Homo sapiens), Q5S007 [G2019S]; conditions: at 0.1 µM
Chain of Leucine-rich repeat serine/threonine-protein kinase 2 (Homo sapiens), Q5S007 [G2019S] (Q5S007 whole entry G2019S): as the sequence (Q5S007 whole entry) above, with G2019S counted along it

[7] = tested on: Leucine-rich repeat serine/threonine-protein kinase 2 (Homo sapiens), Q5S007 [G2019S]; conditions: at 1 µM

Chain of RAF proto-oncogene serine/threonine-protein kinase (Homo sapiens) (P04049 whole entry): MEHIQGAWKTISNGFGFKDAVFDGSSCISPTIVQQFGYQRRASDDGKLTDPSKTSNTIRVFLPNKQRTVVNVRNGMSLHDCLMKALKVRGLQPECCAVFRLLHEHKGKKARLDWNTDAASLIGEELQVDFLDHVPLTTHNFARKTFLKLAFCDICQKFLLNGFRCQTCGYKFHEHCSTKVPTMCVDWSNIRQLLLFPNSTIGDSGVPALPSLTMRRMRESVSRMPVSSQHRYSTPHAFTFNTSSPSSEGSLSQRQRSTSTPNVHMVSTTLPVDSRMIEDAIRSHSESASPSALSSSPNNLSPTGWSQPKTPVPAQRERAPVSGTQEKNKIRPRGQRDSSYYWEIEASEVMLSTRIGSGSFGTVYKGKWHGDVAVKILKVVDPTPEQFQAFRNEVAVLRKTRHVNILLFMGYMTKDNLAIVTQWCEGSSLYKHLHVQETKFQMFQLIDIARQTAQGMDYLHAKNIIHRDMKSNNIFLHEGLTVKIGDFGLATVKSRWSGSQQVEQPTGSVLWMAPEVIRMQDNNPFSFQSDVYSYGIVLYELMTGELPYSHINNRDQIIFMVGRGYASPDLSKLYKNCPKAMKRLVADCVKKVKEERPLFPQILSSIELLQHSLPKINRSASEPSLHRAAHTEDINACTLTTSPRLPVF

Compound	inhibition [1]	inhibition [2]	inhibition [3]	inhibition [4]	inhibition [5]	inhibition [6]	inhibition [7]
NS(=O)(=O)c1ccc(-c2ccc3c(NC(=O)C4CC4)n[nH]c3c2)cc1	9.01%	-1.93%	1.48%	2.77%	2.56%	3.47%	7.51%
Cc1cc(-c2ccco2)cc(C)c1/C=C/c1cncc(-c2nn[nH]n2)c1	-5.34%	-0.17%	-0.12%	4.45%	8.02%	5.52%	5.78%
NC(=O)c1sc(-n2cnc3cc(C(F)(F)F)ccc32)cc1OCc1ccccc1Br	5.05%	0.4%	1.13%	3.39%	6.23%	3.66%	6.47%
COc1cccc(-n2ncc3c(N/N=C/c4ccncc4)ncnc32)c1	3.93%	2.61%	4.07%	4.32%	16.6%	7.97%	37.4%
COc1cccc(COc2cc(-n3cnc4ccccc43)sc2C(N)=O)c1	0.06%	-1.12%	-1.16%	2.35%	14.6%	5.15%	31.2%
Nc1nonc1-c1nc2cnccc2n1C1CCCCC1	13.7%	2.08%	-1.3%	4.67%	20%	9.49%	45.5%
CCn1c(-c2nonc2N)nc2c(C#CC(C)(C)O)nc(O[C@@H](CN)c3ccccc3)cc21	-0.12%	2.57%	-0.97%	1.02%	12.4%	5.6%	35.9%
CCn1c(-c2nonc2N)nc2c(C#CCN)ncc(OCCCN)c21	1.98%	1.9%	-2%	3.78%	5.71%	4.23%	12.1%
CCn1c(-c2nonc2N)nc2c(C#CC(C)(C)O)ncc(OCC3CCNCC3)c21	1.08%	-1.36%	1.24%	-2.92%	5%	1.31%	16.7%
NS(=O)(=O)c1ccc(N/C=C2\C(=O)Nc3ccc4ncsc4c32)cc1	0.21%	1.82%	2.58%	17.8%	58.6%	29.4%	58.9%
COc1cc2c(cc1Nc1nc(Nc3ccsc3C(N)=O)c3cc[nH]c3n1)N(C(=O)CN(C)C)CCC2	-4.6%	-1.66%	-1.26%	80.8%	86.2%	63%	61.2%
Fc1ccc(-c2ncn(C3CCNCC3)c2-c2ccnc(Oc3ccccc3)n2)cc1	1.07%	0.54%	0.35%	-5.14%	-7.49%	-2.28%	-0.98%
COc1cc(C=NNc2ncnc3c2cnn3Cc2ccccc2)ccc1O	8.55%	1.48%	-1.52%	-2.34%	3.59%	1.06%	10.1%
CCn1c(-c2nonc2N)nc2c(C#CC(C)(C)O)ncc(OC[C@@H]3CCCN3)c21	0.33%	0.18%	0.53%	0.96%	7.88%	2.98%	12.5%
